Compounds with a hit are over-represented: about 3.5% of the library has one in this group of screens.
FBW7 act = human FBW7 E3 ligase activation, primary screen. AlphaScreen FBW7–phospho-cyclin E peptide binding, activator screen. normalized activity (activation), % at 26.1 µM. hit rate 0.13% among 650,000; in the data active means normalized activity above about 1.9%;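 further: purified mutant Fbw7 with reduced substrate affinity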
MITF primary = blocks human microphthalmia-associated transcription factor. O75030. AlphaScreen MITF homodimerization, bead proximity signal. inhibition, % at 2.6 µM. hit rate 0.91% among 650,000. AID 1259374; in the data active means inhibition above about 50%;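 further: 0% = vehicle wells with protein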
GPR151 activ = activates the human receptor GPR151; hit rate 1% among 650,000; PathHunter beta-arrestin GPR151 cells, luminescence; AID 1508602; activation, % at 11.2 µM; Q8TDV0; in the data active means activation above about 4.9%;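 further: 0% = median of compound wells and 100% = cells with positive control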
Target sequence (Q8TDV0 whole entry, looked up): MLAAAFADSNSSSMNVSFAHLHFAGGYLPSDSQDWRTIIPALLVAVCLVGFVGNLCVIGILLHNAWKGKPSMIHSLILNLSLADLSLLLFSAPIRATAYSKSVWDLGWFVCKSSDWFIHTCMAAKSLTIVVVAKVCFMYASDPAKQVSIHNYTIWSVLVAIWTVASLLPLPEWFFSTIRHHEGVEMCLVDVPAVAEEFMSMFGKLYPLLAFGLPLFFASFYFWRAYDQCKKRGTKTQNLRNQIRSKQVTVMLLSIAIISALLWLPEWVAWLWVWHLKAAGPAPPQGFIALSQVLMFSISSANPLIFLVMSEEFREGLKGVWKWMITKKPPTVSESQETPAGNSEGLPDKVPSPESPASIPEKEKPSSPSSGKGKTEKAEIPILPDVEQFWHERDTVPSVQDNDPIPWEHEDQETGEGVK
TEAD-YAP block = TEAD-YAP interaction inhibition; AID 1259422; hit rate 1.4% among 640,000; inhibition, % at 9.12 µM; HEK-TIYL cells, TEAD-Gal4/YAP UAS-luciferase luminescence; in the data active means inhibition above about 32%;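 further: 0% = median of test compound wells and 100% = reference inhibitor wells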
GPR151 conf act = confirmation of human GPR151 activators; shares compounds with GPR151 activ; GPR151 PathHunter beta-arrestin cells, luminescence, 90 min; % of EA-reagent control over plate median; activation, % at 11.2 µM; 6,700 tested, under 10 active;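 active means mean percent activation across replicates above the confirmation screen cutoff of 4.91%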
GPR119 ag = GPR119 activation, counter-screen for GPR151 activators | shares compounds with GPR151 activ | GPR119 PathHunter beta-arrestin cells, luminescence, 90 min; 0 = compound-well median, 100 = enzyme-acceptor control | activation, % at 11.2 µM | hit rate 0.3% among 6,700 | AID 1508611;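 active means mean percent activation in the counterscreen above 29.09%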;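 further: counterscreen on off-target GPR119 to flag nonselective hits from the GPR151 activator screen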
Starred values were filed as active, the others as inactive; nt = no result given.

SMILES	FBW7 act	MITF primary	GPR151 activ	TEAD-YAP block	GPR151 conf act	GPR119 ag
CC(NC(=O)CCSCCC(=O)NC(C)c1ccccc1)c1ccccc1 (configuration not stated)	0	6	-2	-7	nt	nt
COCCNC(=O)c1ccc(/C=C2\Oc3ccccc3N(C)C2=O)cc1	1	-20	11*	-5	-1	12
COc1ccc(C2=NS(=O)(=O)N(C)C(C(=O)N(C)C3CCCCC3)=C2)cc1	0	-9	11*	1	-1	-8
CCOC(=O)N1CCN(C(=O)Nc2ccc(Cl)cc2Cl)CC1	0	-29	5.1*	6	0	-8
C=CSc1sc(Cl)c(N2CCC3(CC2)OCCO3)c1[N+](=O)[O-]	0	2	5.2*	-3	0	-2
O=C(Cc1c(Sc2ccccc2)c2ccccc2n1Cc1ccccc1)Nc1ccccc1Cl	0	-3	1	9	nt	nt
CC(C)C[C@H](O)C(=O)N1CCN(c2ccc3[nH]ncc3c2)CC1	0	8	5.0*	-8	0	13
COc1cccc(CN2CCN(S(C)(=O)=O)CC2)c1	0	-4	1	12	nt	nt
CN(c1ccccc1)S(=O)(=O)c1cc(C(=O)OC2CCCCC2=O)ccc1Cl (configuration not stated)	0	-8	1	-2	nt	nt
CC(=O)c1cccc(NC(=O)CCc2c(C)nc3c(c2C)c(=O)n(C)c(=O)n3C)c1	1	3	0	-2	nt	nt
COc1ccc(CNc2ccc3ncc(-c4ccc(N5CCOCC5)cc4)n3n2)cc1	1	12	-1	13	nt	nt
CS(=O)(=O)Nc1ccc(-c2ccnc(Nc3cccc(S(N)(=O)=O)c3)n2)cc1	0	6	0	2	nt	nt
CC(=O)c1ccc2c(c1)C1C=CCC1C(c1ccc(Br)cc1)N2 (configuration not stated)	1	13	0	8	nt	nt
CCCCNC(=O)C1CCCN(Cc2nc(-c3cccc(Cl)c3)oc2C)C1 (configuration not stated)	0	11	0	4	nt	nt
Cc1ccc(CN2CCc3nnc(CNC(=O)c4ccccn4)n3CC2)cc1	0	8	-1	11	nt	nt
CCOc1ccc(CCNS(=O)(=O)c2ccc3c(c2)OCCN3C(C)=O)cc1OCC	1	10	5.2*	4	0	-7
CC(C)=CCCC(C)CN1CCc2nnc(CNC(=O)c3ccccn3)n2CC1 (configuration not stated)	0	8	6.8*	2	1	8
NC(=O)c1ccccc1NC(=O)CCN1C(=O)c2cccc([N+](=O)[O-])c2C1=O	1	9	5.4*	-1	-1	8
O=C(Cc1cn(-c2ccc(Nc3nccc4ccccc34)nn2)c2ccccc12)Nc1ccc2c(c1)OCO2	0	16	-1	-2	nt	nt
CCc1cc2c(SCC(=O)c3ccccc3)ncnc2s1	0	6	-1	-45	nt	nt
C[C@@H]1CC[C@H]2C(=O)O[C@@H](COc3ccc(C(C)(C)C)cc3)CN2[C@H]1c1ccc(Br)cc1	0	12	5.3*	nt	1	-11
O=c1c2ccccc2c(-c2ccc(Br)cc2)nn1-c1ccccc1	0	6	-1	10	nt	nt
CC(C)C(=O)OCCN1C(=O)c2cccc3c(N4CCOCC4)ccc(c23)C1=O	0	0	6.6*	-5	0	12
CCCC(=O)Nc1cccc(Oc2ccc3c(c2)C(=O)NC3=O)c1	0	-9	6.0*	-4	-1	-8
O=C(Nc1ccc2c(c1)OCO2)c1ccccn1	0	-3	-10	11	nt	nt
O=C(N1CCCC1)N1c2ccccc2Sc2ccccc21	1	12	-1	29	nt	nt
CCC(=O)Nc1sc2c(c1C(N)=O)CCCC2	0	-10	1	11	nt	nt
CCN(CC)S(=O)(=O)c1ccc(N/N=C/c2cccc(OC)c2O)c([N+](=O)[O-])c1	0	2	1	-10	nt	nt
Cc1cc(OCc2ccc(C(=O)NCc3ccccn3)o2)ccc1Cl	0	19	-3	-2	nt	nt
Cc1ccc2nsnc2c1S(=O)(=O)Nc1ccc(C(=O)O)cc1	0	8	-1	-8	nt	nt

Assay outcomes deposited in PubChem by The Scripps Research Institute Molecular Screening Center.
